From PubChem BioAssay (NCI)
“And” between values parts separate entries of the source, which are not always exact repeats. Identical values can stand only once. Compounds without any hit were thinned out: in the full panel of roughly 83,000, 20% have a hit.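 Compound tested at a single concentration for 48 hours in 96-well plates; a percent growth value below 10 was scored as active.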 The source made the active and inactive calls.

Assays:
Experiment in all cases: NCI-60 one-dose screen, 48 h (100 = growth as untreated, 0 = no growth, -100 = all killed)
Conditions in all cases: 10 µM unless noted
SR leukemia = test system: SR leukemia
RPMI-8226 leukemia = test system: RPMI-8226 leukemia
OVCAR-8 ovarian = test system: OVCAR-8 ovarian
OVCAR-5 ovarian = test system: OVCAR-5 ovarian
OVCAR-4 ovarian = test system: OVCAR-4 ovarian
SK-OV-3 ovarian = test system: SK-OV-3 ovarian
IGROV1 ovarian = test system: IGROV1 ovarian
OVCAR-3 ovarian = test system: OVCAR-3 ovarian
HS 578T breast = test system: HS 578T breast
NCI/ADR-RES ovarian = test system: NCI/ADR-RES ovarian
T-47D breast = test system: T-47D breast
BT-549 breast = test system: BT-549 breast
MDA-MB-435 melanoma = test system: MDA-MB-435 melanoma
SW-620 colon = test system: SW-620 colon
MCF7 breast = test system: MCF7 breast
HCT-116 colon = test system: HCT-116 colon
HCC-2998 colon = test system: HCC-2998 colon
KM12 colon = test system: KM12 colon

Measured: growth

CCNCc1ccccc1
inactive: SR leukemia 97.5% | RPMI-8226 leukemia 119% | OVCAR-8 ovarian 100% | OVCAR-5 ovarian 98.5% | OVCAR-4 ovarian 114% | SK-OV-3 ovarian 97.5% | IGROV1 ovarian 106% | OVCAR-3 ovarian 102% | HS 578T breast 102% | NCI/ADR-RES ovarian 102% | T-47D breast 98.3% | BT-549 breast 124% | MDA-MB-435 melanoma 110% | SW-620 colon 108% | MCF7 breast 98.7% | HCT-116 colon 97.6% | HCC-2998 colon 99.8% | KM12 colon 99.8%

CC(=O)Nc1ccc2oc(=O)ccc2c1
inactive: SR leukemia 82.3% | RPMI-8226 leukemia 104% | OVCAR-8 ovarian 106% | OVCAR-5 ovarian 102% | OVCAR-4 ovarian 106% | SK-OV-3 ovarian 102% | IGROV1 ovarian 105% | OVCAR-3 ovarian 110% | HS 578T breast 109% | NCI/ADR-RES ovarian 116% | T-47D breast 85.3% | BT-549 breast 89.8% | MDA-MB-435 melanoma 105% | SW-620 colon 107% | MCF7 breast 110% | HCT-116 colon 86.5% | HCC-2998 colon 110% | KM12 colon 100%

Cc1ccc(NC(=S)N/C=C(\c2ccccc2)S(=O)Cc2ccccc2)c(C)c1 (stereo not given)
inactive: SR leukemia 96.5% | RPMI-8226 leukemia 94% | OVCAR-8 ovarian 99.2% | OVCAR-5 ovarian 97% | OVCAR-4 ovarian 91.3% | SK-OV-3 ovarian 100% | IGROV1 ovarian 112% | OVCAR-3 ovarian 106% | HS 578T breast 94.8% | NCI/ADR-RES ovarian 105% | T-47D breast 77.4% | BT-549 breast 99.3% | MDA-MB-435 melanoma 97.9% | SW-620 colon 98% | MCF7 breast 90.3% | HCT-116 colon 100% | HCC-2998 colon 105% | KM12 colon 102%

O=C(c1ccc(Cl)cc1)C1C(c2ccccc2)C1[N+](=O)[O-] (stereo not given)
inactive: SR leukemia 78% | RPMI-8226 leukemia 96.3% | OVCAR-8 ovarian 99% | OVCAR-5 ovarian 109% | OVCAR-4 ovarian 99% | SK-OV-3 ovarian 105% | IGROV1 ovarian 103% | OVCAR-3 ovarian 97.8% | HS 578T breast 96% | NCI/ADR-RES ovarian 99.7% | T-47D breast 89.3% | BT-549 breast 99.3% | MDA-MB-435 melanoma 114% | SW-620 colon 104% | MCF7 breast 96% | HCT-116 colon 106% | HCC-2998 colon 96.9% | KM12 colon 97.9%

COc1cc(NCCCCCCCNC(C)C)c2nccc(C)c2c1
active: MCF7 breast -1.6% and -9.72%
93.9% (inactive) and 7.03% (active): MDA-MB-435 melanoma
inactive: SR leukemia 80.1% and 36.1% | RPMI-8226 leukemia 81.1% and 92.7% | OVCAR-8 ovarian 86.4% and 89.7% | OVCAR-5 ovarian 88.3% and 96.9% | OVCAR-4 ovarian 15.8% | SK-OV-3 ovarian 93.8% and 72.9% | IGROV1 ovarian 82.3% and 85.9% | OVCAR-3 ovarian 22.8% and 26.4% | HS 578T breast 95% and 68.8% | NCI/ADR-RES ovarian 88.1% and 84.6% | T-47D breast 59.9% | BT-549 breast 85.7% and 64.2% | SW-620 colon 98% and 73% | HCT-116 colon 73.3% and 50.4% | HCC-2998 colon 67.2% and 61.5% | KM12 colon 92.6% and 73.1%

CCOCCC(=O)O
inactive: SR leukemia 109% | RPMI-8226 leukemia 107% | OVCAR-8 ovarian 109% | OVCAR-5 ovarian 101% | OVCAR-4 ovarian 104% | SK-OV-3 ovarian 102% | IGROV1 ovarian 114% | OVCAR-3 ovarian 115% | HS 578T breast 98.7% | NCI/ADR-RES ovarian 107% | T-47D breast 94.1% | BT-549 breast 107% | MDA-MB-435 melanoma 108% | SW-620 colon 101% | MCF7 breast 104% | HCT-116 colon 97.3% | HCC-2998 colon 123% | KM12 colon 117%

CN1C2C=CC(=O)C1C1C(=O)N(c3ccccc3)C(=O)C12 (stereo not given)
active: IGROV1 ovarian -9.22%
inactive: SR leukemia 67.5% | RPMI-8226 leukemia 37.5% | OVCAR-8 ovarian 69.9% | OVCAR-5 ovarian 102% | OVCAR-4 ovarian 76.4% | SK-OV-3 ovarian 105% | OVCAR-3 ovarian 47.1% | HS 578T breast 77.5% | NCI/ADR-RES ovarian 92.6% | T-47D breast 68.5% | BT-549 breast 52.9% | MDA-MB-435 melanoma 80.5% | SW-620 colon 37.3% | MCF7 breast 44.5% | HCT-116 colon 35.9% | HCC-2998 colon 113% | KM12 colon 56.3%

O=c1[nH]c(=O)c2[nH]c(=O)[nH]c2[nH]1
inactive: SR leukemia 114% | RPMI-8226 leukemia 101% | OVCAR-8 ovarian 102% | OVCAR-5 ovarian 99.7% | OVCAR-4 ovarian 109% | SK-OV-3 ovarian 115% | IGROV1 ovarian 106% | OVCAR-3 ovarian 107% | HS 578T breast 102% | NCI/ADR-RES ovarian 106% | T-47D breast 103% | BT-549 breast 90.8% | MDA-MB-435 melanoma 100% | SW-620 colon 94.3% | MCF7 breast 92.1% | HCT-116 colon 94.6% | HCC-2998 colon 107% | KM12 colon 104%

CC(C)(C)OC(=O)c1ccc(NCc2cc(O)ccc2O)cc1
inactive: OVCAR-8 ovarian 17.2% | OVCAR-5 ovarian 106% | OVCAR-4 ovarian 12.3% | SK-OV-3 ovarian 44.6% | HS 578T breast 30.8% | NCI/ADR-RES ovarian 23.1% | MDA-MB-435 melanoma 20% | SW-620 colon 18.9% | MCF7 breast 29.5% | HCT-116 colon 36.2% | HCC-2998 colon 113%
active: SR leukemia 3.5% | RPMI-8226 leukemia 1.66% | IGROV1 ovarian -14.3% | OVCAR-3 ovarian -83.8% | T-47D breast -67.5% | BT-549 breast -17.6% | KM12 colon 8.14%

OC1CCCN(Cc2ccccc2)C1 (stereo not given)
inactive: SR leukemia 88.6% | RPMI-8226 leukemia 90.5% | OVCAR-8 ovarian 105% | OVCAR-5 ovarian 108% | OVCAR-4 ovarian 129% | SK-OV-3 ovarian 99.7% | IGROV1 ovarian 112% | OVCAR-3 ovarian 113% | HS 578T breast 118% | NCI/ADR-RES ovarian 101% | T-47D breast 94.9% | BT-549 breast 112% | MDA-MB-435 melanoma 107% | SW-620 colon 107% | MCF7 breast 102% | HCT-116 colon 103% | HCC-2998 colon 116% | KM12 colon 107%

COc1ccc(CCNC(=S)NN)cc1OC
inactive: SR leukemia 104% | RPMI-8226 leukemia 99% | OVCAR-8 ovarian 103% | OVCAR-5 ovarian 104% | OVCAR-4 ovarian 99.3% | SK-OV-3 ovarian 121% | IGROV1 ovarian 107% | OVCAR-3 ovarian 108% | HS 578T breast 102% | NCI/ADR-RES ovarian 102% | T-47D breast 98.8% | BT-549 breast 118% | MDA-MB-435 melanoma 111% | SW-620 colon 99% | MCF7 breast 93.9% | HCT-116 colon 84.2% | HCC-2998 colon 88.8% | KM12 colon 94.2%

COC(=O)c1nc(N)nc(C(=O)OC)c1C(=O)c1ccc(F)cc1
inactive: SR leukemia 112% | RPMI-8226 leukemia 112% | OVCAR-8 ovarian 107% | OVCAR-5 ovarian 114% | OVCAR-4 ovarian 110% | SK-OV-3 ovarian 108% | IGROV1 ovarian 111% | OVCAR-3 ovarian 116% | HS 578T breast 102% | NCI/ADR-RES ovarian 109% | T-47D breast 105% | BT-549 breast 120% | MDA-MB-435 melanoma 107% | SW-620 colon 110% | MCF7 breast 97.1% | HCT-116 colon 110% | HCC-2998 colon 110% | KM12 colon 107%

CC1CCC(=O)N1c1ccc(N)cc1 (stereo not given)
inactive: SR leukemia 93.8% | RPMI-8226 leukemia 103% | OVCAR-8 ovarian 100% | OVCAR-5 ovarian 99.9% | OVCAR-4 ovarian 107% | SK-OV-3 ovarian 99.3% | IGROV1 ovarian 101% | OVCAR-3 ovarian 108% | HS 578T breast 108% | NCI/ADR-RES ovarian 106% | T-47D breast 81.9% | BT-549 breast 99.9% | MDA-MB-435 melanoma 109% | SW-620 colon 114% | MCF7 breast 97.6% | HCT-116 colon 101% | HCC-2998 colon 98.8% | KM12 colon 102%

COc1ccc(CCO)cc1
inactive: SR leukemia 75.6% | RPMI-8226 leukemia 110% | OVCAR-8 ovarian 101% | OVCAR-5 ovarian 103% | OVCAR-4 ovarian 111% | SK-OV-3 ovarian 109% | IGROV1 ovarian 99.6% | OVCAR-3 ovarian 111% | HS 578T breast 98.2% | NCI/ADR-RES ovarian 108% | T-47D breast 101% | BT-549 breast 105% | MDA-MB-435 melanoma 109% | SW-620 colon 104% | MCF7 breast 102% | HCT-116 colon 94.6% | HCC-2998 colon 107% | KM12 colon 102%

Cc1ccc(C(=O)c2ccc(C)cc2)cc1
inactive: SR leukemia 84.3% and 110% | RPMI-8226 leukemia 86.8% and 96.4% | OVCAR-8 ovarian 94.3% and 109% | OVCAR-5 ovarian 103% | OVCAR-4 ovarian 87.2% and 117% | SK-OV-3 ovarian 101% and 107% | IGROV1 ovarian 86.3% and 99% | OVCAR-3 ovarian 99.1% and 105% | HS 578T breast 101% | NCI/ADR-RES ovarian 93% | T-47D breast 90.7% and 94.9% | BT-549 breast 92% | MDA-MB-435 melanoma 103% and 105% | SW-620 colon 104% and 101% | MCF7 breast 99.9% and 95.3% | HCT-116 colon 92.5% and 98% | HCC-2998 colon 87.5% and 99.8% | KM12 colon 102% and 108%
